Assay [1] concerns the target Death-associated protein kinase 1 (Homo sapiens) (UniProt P53355). The following applies: at 1 µM.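 Note: each value is a mean inhibition figure.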
For assay [2], the target named is T1, Serine/threonine-protein kinase DCLK2 (Homo sapiens) (UniProt Q8N568).
T1 sequence (whole entry): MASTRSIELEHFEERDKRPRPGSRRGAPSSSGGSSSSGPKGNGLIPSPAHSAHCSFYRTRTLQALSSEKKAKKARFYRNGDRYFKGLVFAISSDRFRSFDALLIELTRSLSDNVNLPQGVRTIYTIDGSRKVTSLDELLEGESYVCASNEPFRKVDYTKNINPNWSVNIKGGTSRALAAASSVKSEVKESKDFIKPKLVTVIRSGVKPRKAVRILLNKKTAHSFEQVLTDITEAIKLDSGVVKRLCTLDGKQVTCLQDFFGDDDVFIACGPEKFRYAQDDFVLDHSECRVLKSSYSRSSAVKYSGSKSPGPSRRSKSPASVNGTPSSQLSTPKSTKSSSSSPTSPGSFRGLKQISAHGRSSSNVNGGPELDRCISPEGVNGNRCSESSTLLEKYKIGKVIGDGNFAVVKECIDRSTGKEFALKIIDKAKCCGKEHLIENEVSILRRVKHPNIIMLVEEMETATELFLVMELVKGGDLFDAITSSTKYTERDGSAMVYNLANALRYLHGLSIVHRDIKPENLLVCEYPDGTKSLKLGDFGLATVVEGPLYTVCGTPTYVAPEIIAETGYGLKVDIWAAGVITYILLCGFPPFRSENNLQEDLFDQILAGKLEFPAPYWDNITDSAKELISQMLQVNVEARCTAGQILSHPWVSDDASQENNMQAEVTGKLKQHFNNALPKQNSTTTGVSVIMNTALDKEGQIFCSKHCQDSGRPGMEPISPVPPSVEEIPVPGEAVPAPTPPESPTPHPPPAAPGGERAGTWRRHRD
The conditions noted are these: at 0.1 µM.

The target of assay [3] is T1, Serine/threonine-protein kinase DCLK2 (Homo sapiens). The following applies: at 1 µM.
Assay [4] deals with MAP kinase-activated protein kinase 2 (Homo sapiens) (UniProt P49137). The conditions noted are these: at 0.1 µM.
Chain of MAP kinase-activated protein kinase 2 (Homo sapiens) (P49137 whole entry, looked up): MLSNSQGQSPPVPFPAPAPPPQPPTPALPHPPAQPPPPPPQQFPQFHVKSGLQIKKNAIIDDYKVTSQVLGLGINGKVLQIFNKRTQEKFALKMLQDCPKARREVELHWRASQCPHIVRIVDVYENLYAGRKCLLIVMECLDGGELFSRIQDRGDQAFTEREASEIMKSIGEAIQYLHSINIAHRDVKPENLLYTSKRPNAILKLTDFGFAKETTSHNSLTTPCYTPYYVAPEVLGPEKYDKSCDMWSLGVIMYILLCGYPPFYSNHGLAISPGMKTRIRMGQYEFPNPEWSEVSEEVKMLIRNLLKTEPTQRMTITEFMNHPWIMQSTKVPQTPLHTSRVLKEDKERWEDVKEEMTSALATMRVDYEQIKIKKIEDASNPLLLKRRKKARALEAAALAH
The target is the same in assay [5]. The conditions noted are these: at 1 µM.
Assay [6] deals with MAP kinase-activated protein kinase 3 (Homo sapiens) (UniProt Q16644). The conditions noted are these: at 0.1 µM.
Chain of MAP kinase-activated protein kinase 3 (Homo sapiens) (Q16644 whole entry, looked up): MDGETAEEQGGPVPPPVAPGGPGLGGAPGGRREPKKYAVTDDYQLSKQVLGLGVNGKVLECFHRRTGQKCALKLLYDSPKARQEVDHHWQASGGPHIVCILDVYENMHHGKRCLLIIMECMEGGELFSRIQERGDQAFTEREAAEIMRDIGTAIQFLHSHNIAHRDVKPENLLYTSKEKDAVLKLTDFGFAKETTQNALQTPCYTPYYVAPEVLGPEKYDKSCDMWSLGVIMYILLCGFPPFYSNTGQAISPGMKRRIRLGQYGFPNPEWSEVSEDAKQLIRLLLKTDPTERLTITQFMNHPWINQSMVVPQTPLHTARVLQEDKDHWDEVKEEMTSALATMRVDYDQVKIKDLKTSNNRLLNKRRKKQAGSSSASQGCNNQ
Assay [7] shares this target. The conditions noted are these: at 1 µM.
Assay [8] has as its target Serine/threonine-protein kinase MARK1 (Homo sapiens) (UniProt Q9P0L2). The following applies: at 0.1 µM.
Assay [9] shares this target. The following applies: at 1 µM.
Assay [10] deals with MAP/microtubule affinity-regulating kinase 3 (Homo sapiens) (UniProt P27448). The following applies: at 0.1 µM.
Chain of MAP/microtubule affinity-regulating kinase 3 (Homo sapiens) (P27448 whole entry, looked up): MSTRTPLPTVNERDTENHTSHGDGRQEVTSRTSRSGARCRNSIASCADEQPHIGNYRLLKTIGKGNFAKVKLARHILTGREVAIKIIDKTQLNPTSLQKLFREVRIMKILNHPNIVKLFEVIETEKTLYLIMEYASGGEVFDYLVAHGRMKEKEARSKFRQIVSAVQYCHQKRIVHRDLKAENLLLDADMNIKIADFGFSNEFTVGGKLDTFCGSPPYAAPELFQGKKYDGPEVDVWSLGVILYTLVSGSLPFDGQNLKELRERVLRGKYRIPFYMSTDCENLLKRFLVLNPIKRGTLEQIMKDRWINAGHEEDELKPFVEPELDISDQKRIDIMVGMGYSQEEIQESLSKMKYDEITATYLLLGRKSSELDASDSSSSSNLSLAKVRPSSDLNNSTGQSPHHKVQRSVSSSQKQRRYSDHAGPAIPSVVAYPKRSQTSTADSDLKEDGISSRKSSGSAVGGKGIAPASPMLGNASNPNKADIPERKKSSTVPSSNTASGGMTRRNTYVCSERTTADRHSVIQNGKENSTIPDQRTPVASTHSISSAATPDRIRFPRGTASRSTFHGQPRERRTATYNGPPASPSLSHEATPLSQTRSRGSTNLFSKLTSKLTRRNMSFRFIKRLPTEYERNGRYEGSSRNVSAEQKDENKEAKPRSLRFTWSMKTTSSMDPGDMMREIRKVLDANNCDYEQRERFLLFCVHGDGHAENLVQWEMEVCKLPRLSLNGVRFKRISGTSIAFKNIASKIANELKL

SMILES strings stand for the structures.

In general, inhibition refers to the relative decrease from the control value, in per cent.

Chain of Death-associated protein kinase 1 (Homo sapiens) (P53355 whole entry, looked up): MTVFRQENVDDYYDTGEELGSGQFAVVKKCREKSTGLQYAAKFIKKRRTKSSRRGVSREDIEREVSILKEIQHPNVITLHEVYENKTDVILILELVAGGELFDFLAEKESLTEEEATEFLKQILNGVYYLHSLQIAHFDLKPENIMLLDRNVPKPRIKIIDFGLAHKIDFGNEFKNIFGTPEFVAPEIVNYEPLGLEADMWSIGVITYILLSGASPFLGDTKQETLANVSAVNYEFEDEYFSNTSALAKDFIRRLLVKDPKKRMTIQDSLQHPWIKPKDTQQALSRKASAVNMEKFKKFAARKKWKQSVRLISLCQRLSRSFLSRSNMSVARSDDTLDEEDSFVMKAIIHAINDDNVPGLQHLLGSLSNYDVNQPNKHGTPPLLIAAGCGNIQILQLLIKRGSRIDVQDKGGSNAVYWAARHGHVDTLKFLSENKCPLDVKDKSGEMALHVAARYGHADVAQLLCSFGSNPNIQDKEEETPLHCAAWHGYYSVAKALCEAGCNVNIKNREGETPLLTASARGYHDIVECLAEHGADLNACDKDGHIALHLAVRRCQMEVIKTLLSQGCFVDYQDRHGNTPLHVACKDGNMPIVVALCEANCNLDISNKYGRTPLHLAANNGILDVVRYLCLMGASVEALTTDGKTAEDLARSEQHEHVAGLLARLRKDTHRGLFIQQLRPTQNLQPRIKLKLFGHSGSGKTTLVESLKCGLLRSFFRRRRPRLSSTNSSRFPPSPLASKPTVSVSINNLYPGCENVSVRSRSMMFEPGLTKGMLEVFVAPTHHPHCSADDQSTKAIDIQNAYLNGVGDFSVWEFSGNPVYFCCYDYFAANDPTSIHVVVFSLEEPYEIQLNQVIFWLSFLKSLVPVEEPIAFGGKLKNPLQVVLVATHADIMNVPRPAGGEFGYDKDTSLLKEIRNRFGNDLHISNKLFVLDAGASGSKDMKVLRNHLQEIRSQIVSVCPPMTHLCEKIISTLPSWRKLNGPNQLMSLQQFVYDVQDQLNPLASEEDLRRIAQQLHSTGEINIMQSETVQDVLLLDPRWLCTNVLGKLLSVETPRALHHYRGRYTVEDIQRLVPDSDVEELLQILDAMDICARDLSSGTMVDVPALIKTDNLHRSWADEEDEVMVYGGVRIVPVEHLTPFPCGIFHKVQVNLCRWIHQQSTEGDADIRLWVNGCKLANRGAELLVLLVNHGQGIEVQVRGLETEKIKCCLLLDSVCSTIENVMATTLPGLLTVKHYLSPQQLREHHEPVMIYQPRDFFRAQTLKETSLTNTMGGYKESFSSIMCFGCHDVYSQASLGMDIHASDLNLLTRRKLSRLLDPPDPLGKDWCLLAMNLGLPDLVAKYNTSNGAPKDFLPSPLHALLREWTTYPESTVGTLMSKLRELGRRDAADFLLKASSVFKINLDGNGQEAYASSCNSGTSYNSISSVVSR
Chain of Serine/threonine-protein kinase MARK1 (Homo sapiens) (Q9P0L2 whole entry, looked up): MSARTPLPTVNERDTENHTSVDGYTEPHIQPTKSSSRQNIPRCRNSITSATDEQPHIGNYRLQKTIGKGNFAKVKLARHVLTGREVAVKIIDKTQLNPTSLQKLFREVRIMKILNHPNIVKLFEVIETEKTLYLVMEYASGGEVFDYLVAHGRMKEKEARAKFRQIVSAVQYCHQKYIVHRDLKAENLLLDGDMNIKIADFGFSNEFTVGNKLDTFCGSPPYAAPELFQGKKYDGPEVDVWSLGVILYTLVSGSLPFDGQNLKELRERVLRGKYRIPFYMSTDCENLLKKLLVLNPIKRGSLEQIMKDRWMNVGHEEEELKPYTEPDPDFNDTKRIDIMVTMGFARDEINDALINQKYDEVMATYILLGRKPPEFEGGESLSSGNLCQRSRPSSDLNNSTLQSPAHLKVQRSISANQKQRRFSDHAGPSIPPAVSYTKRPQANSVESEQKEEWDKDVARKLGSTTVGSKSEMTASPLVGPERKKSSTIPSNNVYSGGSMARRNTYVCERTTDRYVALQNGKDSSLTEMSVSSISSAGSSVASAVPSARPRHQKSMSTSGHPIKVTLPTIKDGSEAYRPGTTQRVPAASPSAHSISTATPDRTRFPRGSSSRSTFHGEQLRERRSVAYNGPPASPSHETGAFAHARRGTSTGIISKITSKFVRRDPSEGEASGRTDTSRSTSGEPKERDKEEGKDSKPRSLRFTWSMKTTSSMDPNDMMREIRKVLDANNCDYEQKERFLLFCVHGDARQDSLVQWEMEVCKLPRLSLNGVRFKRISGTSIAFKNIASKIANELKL

Consider `Cc1cc(O)cc(C)c1/C=C/c1cncc(C(=O)N(C)C)c1`, for which the inhibition in [1] turned out to be 5.28%; in assay [2] it was 3.47%; in assay [3], 0.19%; in assay [4] it was 0.52%; in assay [5], 0.82%; in assay [6], 0.87%. Besides, the inhibition came to 1.23% in assay [7], 1.15% in assay [8], 1.29% in [9] and 2.67% in [10].

With `COc1cccc(-n2ncc3c(N/N=C/c4ccc(S(C)(=O)=O)cc4)ncnc32)c1`, the inhibition is -2.35% in assay [1]; -3.49% in [2]; -3.25% in [3]; -0.57% in assay [4]; -0.87% in assay [5]; -0.21% in assay [6]. For the same compound, the inhibition in assay [7] was -1.31%; in assay [8] it was 0.85%; in assay [9] it was 4.83%; in assay [10] it was 0.34%.

`Cc1ccc2c(-c3ccnc(Nc4ccc5c(c4)OCCO5)n3)c(-c3ccc(C(F)(F)F)cc3)nn2n1`: the inhibition in assay [1] is 1.35%; in assay [2] it was -1.42%; in assay [3] it was -0.35%; in assay [4] it was 0.41%; in [5], -0.12%; in assay [6] it was 2.89%. In addition, the inhibition in [7] was 10.8%; in [8], 1.39%; in [9], 2.56%; in assay [10], -1.05%.

`NC(=O)c1cccc(Nc2nccc(Nc3cccc(F)c3)n2)c1`: the inhibition in [1] is -2.63%; in [2] it was -0.56%; in assay [3], 0.44%; in assay [4], 0.22%; in assay [5], 0.05%; in assay [6], 1.51%. The inhibition in [7] turned out to be 1.85%; in [8], 0.81%; in assay [9], 2.94%; in [10], 1.98%.

Take `CCS(=O)(=O)c1ccc(OC)c(Nc2nccc(N(C)c3ccc4c(C)n[nH]c4c3)n2)c1`: the inhibition was 4.98% in [1]; -0.1% in assay [2]; 2.14% in assay [3]; 2.62% in assay [4]; 1.63% in [5]; 3.91% in [6]. The inhibition worked out at 6.4% in assay [7], 2.93% in [8], 3.99% in [9] and 3.81% in assay [10].

In the case of `COc1cc(/C=N/Nc2ncnc3c2cnn3C(C)C)ccc1O`, the inhibition came to 0.9% in assay [1]; 2.33% in assay [2]; 1.29% in assay [3]; 0.78% in [4]; 0.4% in [5]; 0.97% in assay [6]. The inhibition amounted to 0.08% in assay [7], 2.39% in assay [8], 4.77% in assay [9] and 0.28% in assay [10].

Consider `NS(=O)(=O)c1cccc(-c2cc3ccncc3cc2OCc2ccccc2)c1`, for which the inhibition in assay [1] was 7.29%; in assay [2], 0.9%; in assay [3], 0.91%; in [4], 2.83%; in assay [5] it was 3.32%; in [6] it was 4.06%. Further, the inhibition turned out to be 3.27% in assay [7], 5.91% in assay [8], 9.52% in assay [9] and 5.98% in assay [10].

For the compound `CC(C)c1ccc2c(c1)NC(=O)/C2=N/Nc1ccc(S(N)(=O)=O)cc1`, the inhibition in [1] was -1.66%; in [2], -1.85%; in assay [3], -0.66%; in [4], -1.01%; in assay [5], -0.9%; in assay [6] it was -0.68%. Besides, the inhibition was -1.45% in assay [7], -0.84% in [8], 0.9% in assay [9] and -3.67% in assay [10].

With `COc1cc2ncnc(Nc3ccc(C)c(O)c3)c2cc1OC`, the inhibition in assay [1] came to 6.25%; in assay [2], 2.8%; in assay [3], 0.34%; in assay [4] it was 3.52%; in [5], 3.42%; in assay [6], 5.93%. Further, the inhibition in assay [7] worked out at 7.13%; in assay [8], 4.14%; in assay [9] it was 7.86%; in [10], 4.06%.

`Cc1ccc(NC(=O)CC2CC2)cc1-c1ccc(C(=O)NCC2CC2)cc1`: the inhibition was 12.4% in [1]; 1.13% in [2]; 0.51% in assay [3]; 4.17% in assay [4]; 4.27% in [5]; 18.4% in assay [6]. Moreover, the inhibition in assay [7] was 33.5%; in assay [8] it was 2.05%; in [9], 2.04%; in assay [10], 2.42%.

In the case of `COc1cc(Nc2nccc(-c3cnn4ncccc34)n2)cc(OC)c1`, the inhibition in [1] was 1.26%; in assay [2], 4.84%; in assay [3], -3.23%; in assay [4], 0.26%; in assay [5], 0.15%; in [6], 0.44%. The inhibition was 0.56% in assay [7], 4.67% in assay [8], 32.3% in assay [9] and 6.88% in assay [10].

With `CCS(=O)(=O)c1ccc(OC)c(Nc2ncc(-c3cccc(OC)c3)o2)c1`, the inhibition in assay [1] was 4.19%; in assay [2], 0.56%; in assay [3], -0.14%; in assay [4], 0.86%; in assay [5], 0.67%; in [6], 1.43%. The inhibition in assay [7] turned out to be 3.53%; in assay [8], 1.2%; in assay [9], 2.37%; in assay [10], 3.96%.

Consider `NS(=O)(=O)c1ccc(N/N=C2\C(=O)Nc3ccc(Cl)cc32)cc1`, for which the inhibition is -3.71% in [1]; 0.73% in assay [2]; 1% in [3]; -0.88% in assay [4]; -0.73% in assay [5]; -2.03% in assay [6]. Moreover, the inhibition is -2.76% in assay [7], 3.26% in assay [8], 11.4% in [9] and 4.4% in assay [10].

Regarding `COC(=O)c1cncc(/C=C/c2c(C)cc(O)cc2C)c1`, the inhibition in assay [1] worked out at 5.55%; in [2], 1.84%; in assay [3], 1.18%; in assay [4], 1.83%; in [5], 2.28%; in assay [6] it was 2.97%. Further, the inhibition was found to be 3.34% in assay [7], 2.55% in assay [8], 2.79% in assay [9] and 2.68% in [10].

Consider `Cc1nc(-c2ccccc2)n2nc(NCCCN3CCOCC3)ncc12`, for which the inhibition in assay [1] is 1.62%; in [2], -0.46%; in [3] it was 1.45%; in assay [4], 1.25%; in assay [5] it was 2.01%; in assay [6], 1.51%. For the same compound, the inhibition amounted to 1.12% in assay [7], 0.92% in assay [8], 3% in assay [9] and 0.93% in assay [10].

As to `COc1cccc(-n2nc(C)c3c(N/N=C(\C)c4ccncc4)ncnc32)c1`, the inhibition was -0.72% in assay [1]; -1% in assay [2]; 0.33% in assay [3]; 0.1% in [4]; 0.45% in assay [5]; 0.03% in assay [6]. Moreover, the inhibition in assay [7] is 0.31%; in assay [8], 0.08%; in [9], 1.32%; in [10] it was -0.48%.

Consider `Cc1ccc(C(=O)NC2CC2)cc1-c1ccc2[nH]ncc2c1`, for which the inhibition in assay [1] was -2.38%; in [2], -3.53%; in assay [3], -2.34%; in assay [4], -2.72%; in [5], -1.94%; in assay [6], 3.22%. For the same compound, the inhibition stood at 18.7% in assay [7], 0.44% in assay [8], 2.83% in assay [9] and 1.64% in assay [10].
